13 molecules from PubChem BioAssay (NCI) can be followed below.

Values joined by “and” are separate entries in the source; they are usually repeats but may differ in a detail not shown here. Equal values may be shown once. Compounds without any hit were thinned out: in the full panel of roughly 83,000, 20% have a hit.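 Percent growth is the endpoint: 0 to 100 indicates growth inhibition (40 means 60% inhibition), 0 means no net growth, and negative values indicate cell death.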 Unmarked numbers belong to inactive results. Active and inactive are the calls of the source. The calls were made as follows: active = growth percent below 10; inactive = the rest.

Test systems include NCI-H23 lung; NCI-H226 lung; HOP-62 NSCLC; NCI-H460 lung; HOP-92 NSCLC; NCI-H522 lung; A549/ATCC NSCLC; 786-0 renal; COLO 205 colon; NCI-H322M lung.
What all share (experiment): NCI-60 one-dose screen, 48 h (100 = growth as untreated, 0 = no growth, -100 = all killed)
What all share (conditions): 10 µM unless noted

Take `CC1=CC=C(NC(=O)/C=C/c2ccccc2)CC1Nc1nccc(-c2cccnc2)n1` (configuration not stated): the growth with NCI-H23 lung is 69%; with NCI-H226 lung it was 66%; in the test with HOP-62 NSCLC, 54.8%; in the test with NCI-H460 lung, 66.9%; with HOP-92 NSCLC it was 60.3%; in the test on NCI-H522 lung, 69%. For the same molecule, the growth in the test on A549/ATCC NSCLC is 42.4%; in the test on 786-0 renal it was 15.9%; in the test on COLO 205 colon, 26.7%.

Regarding `COc1cc2ncnc(Nc3ccc(F)c(Cl)c3)c2cc1OCC(=O)N1CCCCC1`, the growth is 91% in the test on NCI-H23 lung; 86.8% in the test on NCI-H226 lung; 103% in the test on HOP-62 NSCLC; 95.5% in the test with NCI-H460 lung; 81.6% with HOP-92 NSCLC; 33.1% in the test with NCI-H522 lung. The growth in the test with A549/ATCC NSCLC is 67.8%; in the test with 786-0 renal it was 78.2%; in the test on COLO 205 colon, 96%.

Regarding `Cn1ccnc1CN1CCSC(C(=O)Nc2ccccc2)C1` (configuration not stated), the growth with NCI-H23 lung is 101%; in the test on NCI-H226 lung it was 87.1%; with HOP-62 NSCLC, 81.5%; in the test on NCI-H460 lung, 94.8%; in the test on HOP-92 NSCLC, 88.7%; in the test on NCI-H522 lung it was 85.6%. In addition, the values for the growth with A549/ATCC NSCLC, with 786-0 renal and in the test with COLO 205 colon were 83.8%, 98% and 112%, respectively.

For the molecule `Cc1cc2nc(C(Cl)Cl)nc(-c3ccc(Cl)cc3)n2n1`, the growth with NCI-H23 lung is -19.9% (active); with NCI-H226 lung, 67%; in the test with HOP-62 NSCLC, -8.28% (active); in the test with NCI-H460 lung it was -49.4% (active); with HOP-92 NSCLC, 16.1%; in the test on NCI-H522 lung, 3.6% (active). In addition, the growth was 0.301% (active) with A549/ATCC NSCLC, 45% in the test with 786-0 renal and -37.2% (active) in the test with COLO 205 colon.

As to `CN(Cc1ccccc1)c1nc(Cl)c(C2CC(c3ccc(F)cc3)=NN2C=O)s1` (configuration not stated), the growth in the test on NCI-H23 lung is 84.2%; in the test on NCI-H226 lung, 95.9%; with HOP-62 NSCLC, 107%; with NCI-H460 lung it was 96.9%; in the test with HOP-92 NSCLC, 89.5%; with NCI-H522 lung it was 83.3%. In addition, the growth in the test with A549/ATCC NSCLC is 94.6%; with 786-0 renal it was 93.9%; with COLO 205 colon, 99.7%.

`CC(=O)c1c(C)nc(SCC(=O)Nc2ccc(Cl)cc2)n1-c1ccc(Cl)cc1`: the growth in the test on NCI-H23 lung is 96.5%; with NCI-H226 lung, 96%; in the test with HOP-62 NSCLC it was 99%; in the test on NCI-H460 lung, 86.7%; in the test on HOP-92 NSCLC, 110%; with NCI-H522 lung, 72.3%. For the same molecule, the growth in the test on A549/ATCC NSCLC was 86.7%; with 786-0 renal, 102%; in the test with COLO 205 colon, 109%.

For `O=C(NCc1ccc(Cn2c(=O)sn(-c3ccc(Cl)cc3)c2=O)cc1)OCc1ccc2c(Cl)cc(Cl)c(O)c2n1`, the growth in the test with NCI-H23 lung is 44.1%; in the test with NCI-H226 lung, 56.9%; in the test with HOP-62 NSCLC, 38.3%; in the test on NCI-H460 lung, 21.7%; in the test with HOP-92 NSCLC, 64.7%; in the test with NCI-H522 lung, 68.8%. The figures for the growth with A549/ATCC NSCLC, in the test on 786-0 renal and in the test on COLO 205 colon were 30.5%, 55.8% and 109%, respectively.

For the molecule `CN(C)CCN1C(=O)c2c(c3c4ccccc4n4c3c3c2c2ccccc2n3C2CC(O)C(O)C4(C)O2)C1=O` (configuration not stated), the growth was 23.1% in the test on NCI-H23 lung; 18.6% in the test with NCI-H226 lung; 14.2% in the test with HOP-62 NSCLC; 2.33% (active) in the test with NCI-H460 lung; 75.9% in the test with HOP-92 NSCLC; -5.02% (active) in the test with NCI-H522 lung. Moreover, the growth with A549/ATCC NSCLC is 5.47% (active); in the test on 786-0 renal, 29.3%; in the test on COLO 205 colon, 18.9%.

On to `Nc1ccccc1SC(CC(=O)c1ccccc1)c1ccc([N+](=O)[O-])cc1` (configuration not stated), for which the growth with NCI-H23 lung was 93.2% and 84.7%; in the test with NCI-H322M lung it was 107% and 83.8%; in the test with HOP-62 NSCLC, 106% and 102%; in the test on NCI-H460 lung, 103% and 105%; in the test on HOP-92 NSCLC, 71.4%; with NCI-H522 lung it was 96.9% and 76.4%. In addition, the growth with A549/ATCC NSCLC is 93.9% and 82%; in the test on 786-0 renal it was 106% and 93.3%; with COLO 205 colon it was 91.6% and 102%.

Turning to `O=C1/C(=C/c2ccccc2)CN(C(=O)C(Cl)Cl)C/C1=C\c1ccccc1`, the growth is -56.5% (active) in the test on NCI-H23 lung; 95.6% in the test with NCI-H226 lung; 75.2% with HOP-62 NSCLC; -29.7% (active) in the test with NCI-H460 lung; 41.8% in the test on HOP-92 NSCLC; -0.507% (active) in the test with NCI-H522 lung. Also, the growth was 20.8% in the test with A549/ATCC NSCLC, -15.8% (active) in the test on 786-0 renal and -1.12% (active) in the test with COLO 205 colon.

In the case of `COc1ccccc1/C=C1\COc2ccc(O)cc2C1=O`, the growth with NCI-H23 lung was 101%; in the test with NCI-H226 lung it was 102%; in the test with HOP-62 NSCLC, 101%; in the test on NCI-H460 lung it was 93.3%; with HOP-92 NSCLC, 103%; in the test with NCI-H522 lung, 24.6%. Also, the growth in the test on A549/ATCC NSCLC was 84.6%; with 786-0 renal, 97.2%; with COLO 205 colon it was 87.6%.

Turning to `CCN1C(=S)N(CC)C2C1NC(=S)N2/N=C/C=C/c1ccccc1` (configuration not stated), the growth was 58.5% with NCI-H23 lung; 64.5% in the test with NCI-H226 lung; 44.4% in the test with HOP-62 NSCLC; 12.4% in the test with NCI-H460 lung; 62.2% with HOP-92 NSCLC; -7.6% (active) in the test on NCI-H522 lung. The growth in the test with A549/ATCC NSCLC was 37.6%; with 786-0 renal, 40.9%; in the test on COLO 205 colon it was 33.4%.

On to `Cc1ccc(-c2nc(C#N)c(S(=O)(=O)N(C)C)o2)cc1`, for which the growth in the test with NCI-H226 lung is 103%; with NCI-H322M lung, 91.1%; in the test on HOP-62 NSCLC, 96.7%; in the test on NCI-H460 lung, 110%; in the test on HOP-92 NSCLC, 103%; in the test with NCI-H522 lung it was -0.0776% (active). Moreover, the results for the growth in the test on A549/ATCC NSCLC, in the test with 786-0 renal and with COLO 205 colon were 102%, 96.4% and 16.7%, respectively.
